Laboratory results: PubChem BioAssay AID1117270 (Broad Institute, 2014)
Measured potencies and affinities stand elsewhere.

Test: inducers of E-selectin gene expression, confirmation, orthogonal assay for E-selectin inducer project, cell-based, HUVEC, RT-qPCR, dry powder (AID 1117270)
Conditions: HUVEC SELE mRNA, 7 h; at 38 µM unless noted;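 active = compounds with a valid dose curve toward the stimulated control whose half-maximal dose is at most twice the top dose; inconclusive = curve fit judged invalid or of poor quality; inactive = the rest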

Max activity, inactive:
OCc1ccc(-c2nn(Cc3ccccc3)c3ccccc23)o1 6.5% [at 2.6 µM]
Cc1cc2cc(CNC(=O)Nc3cccc(Cl)c3)ccc2n1C 7.76% [at 1.2 µM]
Cc1cc2cc(CNC(=O)Nc3ccc(Cl)c(Cl)c3)ccc2n1C -8.31%
O=C(O)C1CCN(c2nc(-c3ccccc3)c3cc(Br)ccc3n2)CC1 -4.71% [at 0.038 µM]
COc1ccc(Nc2ccccc2N)cc1 12.2%
CCc1ccc(-n2c(=S)sc3c(=O)n(-c4ccccc4C)c(SCC(=O)O)nc32)cc1 9.28% [at 10 µM]
O=C(c1c(F)cccc1F)N(Cc1ccccc1)Cc1ccccc1 -17.4% [at 0.16 µM]
Cc1cc(C)c(S(=O)(=O)NCCn2c(C)cc3ccccc32)c(C)c1 -91.1%
Cc1ccc(S(=O)(=O)NCc2ccc3c(c2)cc(C)n3C)cc1 4.64%
CNc1ccccc1C(C)(C)c1cc(-c2cccc(OC)c2)no1 -5.8% [at 0.0001 µM]
Cc1ccc(CSc2nc3[nH]ncc3c(=O)[nH]2)cc1 8.8% [at 0.0001 µM]
CCc1cccc2c1NC1(CCCC1)CC2C (centres undefined) 7.51% [at 5 µM]
Cc1cc2ccccc2n1CCNC(=O)COc1ccc2ccccc2c1 9.31% [at 10 µM]
COc1cc(CC2C(=O)Nc3ccccc32)cc(C)c1O (centres undefined) 8.57% [at 0.038 µM]
